Screening results (PubChem BioAssay)
NOD2-RIPK2 inh = inhibitors of human NOD2-RIPK2 interaction; inhibition, % at 4.98 µM; 0.38% of 360,000 active; AID 624267; CHO BLA complementation NOD2-RIPK2, CCF4 ratio; in the data active = inhibition above about 21%;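 note: 0% = vehicle only and 100% = reference blocker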
TLR4 MyD88 comp = blocks binding of human TLR4 to MyD88. HeLa CL3-4 TLR4/MyD88 BLA complementation, FRET ratio. inhibition, % at 8.4 µM. 0.18% of 200,000 active. AID 861. O00206+Q99836; in the data active = inhibition above about 25%;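 note: 0% = vehicle and 100% = reference inhibitor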
Target sequence (O00206 whole entry, looked up): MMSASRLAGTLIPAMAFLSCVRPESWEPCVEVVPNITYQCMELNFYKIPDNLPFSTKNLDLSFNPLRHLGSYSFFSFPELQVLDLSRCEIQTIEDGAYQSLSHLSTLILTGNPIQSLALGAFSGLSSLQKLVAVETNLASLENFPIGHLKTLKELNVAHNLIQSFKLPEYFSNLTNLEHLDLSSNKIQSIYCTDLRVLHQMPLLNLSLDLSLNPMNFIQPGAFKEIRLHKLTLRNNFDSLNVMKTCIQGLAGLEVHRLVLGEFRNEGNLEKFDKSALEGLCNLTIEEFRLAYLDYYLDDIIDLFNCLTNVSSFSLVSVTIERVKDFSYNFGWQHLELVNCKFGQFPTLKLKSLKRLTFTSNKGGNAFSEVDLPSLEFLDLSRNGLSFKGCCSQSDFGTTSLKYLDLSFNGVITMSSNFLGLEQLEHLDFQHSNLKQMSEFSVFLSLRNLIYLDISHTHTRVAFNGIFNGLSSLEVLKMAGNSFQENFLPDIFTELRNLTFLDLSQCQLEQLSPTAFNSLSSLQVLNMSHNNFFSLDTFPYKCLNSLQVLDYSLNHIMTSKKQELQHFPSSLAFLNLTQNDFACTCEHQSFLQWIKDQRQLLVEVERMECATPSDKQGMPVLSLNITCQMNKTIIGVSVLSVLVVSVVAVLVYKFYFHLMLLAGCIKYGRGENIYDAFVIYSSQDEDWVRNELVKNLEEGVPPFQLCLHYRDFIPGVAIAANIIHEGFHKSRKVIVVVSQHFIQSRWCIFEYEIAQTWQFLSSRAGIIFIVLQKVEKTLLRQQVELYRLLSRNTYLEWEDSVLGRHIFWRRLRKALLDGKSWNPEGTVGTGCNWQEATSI
Target sequence (Q99836 whole entry, looked up): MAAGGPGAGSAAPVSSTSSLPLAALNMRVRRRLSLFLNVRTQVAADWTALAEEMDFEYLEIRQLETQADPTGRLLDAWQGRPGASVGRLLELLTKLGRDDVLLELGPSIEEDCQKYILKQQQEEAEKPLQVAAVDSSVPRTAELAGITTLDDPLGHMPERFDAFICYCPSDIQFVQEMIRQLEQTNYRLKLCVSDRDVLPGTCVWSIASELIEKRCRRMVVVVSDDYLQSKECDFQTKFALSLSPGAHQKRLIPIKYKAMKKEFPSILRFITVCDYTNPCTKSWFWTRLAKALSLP
ABHD5-PLIN5 inh = ABHD5-PLIN5 protein interaction inhibition | 0.78% of 360,000 active | AID 602281 | Split G. princeps luciferase complementation, luminescence, 4 h | inhibition, % at 4 µM;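 active = inhibition above the mean inhibition across every tested compound plus 3 SD, cut at about 22% in these data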;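 note: 0% = DMSO only wells and the 100% control is not disclosed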
TLR9-MyD88 block = blocks human TLR9 binding to MyD88. Q9NR96+Q99836. CHO BLA complementation TLR9-MyD88, CCF4 FRET ratio. inhibition, % at 4.98 µM. 0.21% of 340,000 active;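 active = inhibition above the mean over all tested compounds plus 3 SD, cut at about 21% in these data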;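 note: 0% = DMSO only wells and 100% = clavulanate BLA inhibitor control wells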
ABHD5-PLIN5 conf = confirmation of human ABHD5-PLIN5 interaction inhibitors; 67% of 2,200 active; shares compounds with ABHD5-PLIN5 inh; biochemical ABHD5-PLIN5 interaction, luminescence; AID 651612; inhibition, % at 4 µM; in the data active = inhibition above about 23%;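 note: 0% = DMSO vehicle wells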
HNF4 split-luc = active in HNF4 split-luciferase counter-screen for ABHD5-PLIN5 inhibitors; shares compounds with ABHD5-PLIN5 inh; HNF4 dimerization, luminescence, biochemical; inhibition, % at 4 µM; 77% of 2,200 active;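 active = mean inhibition across replicate wells exceeding the computed hit threshold, cut at about 13% in these data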;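 note: light from luciferase halves that rejoin when HNF4 fusion proteins dimerize; 0% = DMSO only wells and the 100% control is not given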
The depositor's hits bear a star; . = no result given. Hits are enriched below; roughly 1.2% of the tested compounds scored in any of these assays.

SMILES | NOD2-RIPK2 inh | TLR4 MyD88 comp | ABHD5-PLIN5 inh | TLR9-MyD88 block | ABHD5-PLIN5 conf | HNF4 split-luc
O=c1[nH][nH]c2c1[C@H](c1ccc(F)cc1)O[C@H](C1CCCCC1)C2 | -4 | . | 28* | . | 9 | 26*
Cc1ccc(-c2cc(C(=O)O)c3cc(Br)ccc3n2)o1 | -2 | 3 | 27* | 5 | 79* | 88*
Cc1cc2nc(-c3cccc(Br)c3)c(Cc3ccccc3)n2c(C)c1Br | -11 | . | 28* | . | 32* | 17*
CC1=CC(C)(C)Nc2ccc(OC(=O)CN3C(=O)c4cccc5cccc(c45)C3=O)cc21 | 6 | 2 | 32* | 4 | 71* | 8
Nc1nc(C(=O)N2CCOCC2)nn1S(=O)(=O)c1ccc(Cl)cc1 | -6 | 8 | 0 | 5 | . | .
Cc1ccc(-n2nc(C)c3c(C)c(CCC(=O)Nc4ccc(CN5CCCC5)cc4)c(C)nc32)cc1 | 9 | . | 29* | -4 | 12 | 3
Cc1ccc(OCC(=O)N(Cc2ccco2)c2c(N)n(Cc3ccccc3)c(=O)[nH]c2=O)cc1C | 3 | . | -2 | 0 | . | .
CC1(C)CC(=O)C(C(C2=C(O)CC(C)(C)CC2=O)c2ccc(O)c([N+](=O)[O-])c2)=C(O)C1 | -2 | 2 | 24* | 4 | 73* | 57*
Cc1ccc(-c2cc(C(=O)NN3CCOCC3)c3cc(Br)ccc3n2)o1 | -1 | 11 | 6 | -10 | . | .
COc1ccc(N2CCN(S(=O)(=O)CCNC(=O)Cc3ccc([N+](=O)[O-])cc3)CC2)cc1 | -16 | . | 68* | -6 | 1 | -3
O=c1cc(-c2ccc(O)cc2)oc2c1ccc1ccccc12 | -1 | . | -11 | 1 | . | .
CCCc1nnc(NC(=O)CS(=O)(=O)c2ccc(C)cc2)s1 | -6 | . | 14 | -12 | . | .
O=C(O)c1ccc(S(=O)(=O)c2ccc([N+](=O)[O-])cc2[N+](=O)[O-])cc1 | -13 | . | 42* | -8 | 68* | 110*
CC(=O)OC1CC2C(C)(C)C(=O)C=CC2(C)C2CCC3(C)C(c4ccoc4)OC(=O)C4OC43C12C (stereo not drawn) | 9 | . | 24* | . | 42* | 34*
COc1cccc(/C=C/C(=O)c2ccc(NS(=O)(=O)c3ccc(C)cc3)cc2)c1 | 1 | -1 | 32* | 2 | 80* | 61*
Cc1cc(OC(C)C(=O)N2CCN(c3ccc(F)cc3)CC2)c2c(C)cc(=O)oc2c1 (stereo not drawn) | -11 | . | 3 | -10 | . | .
CCCCNC(=O)c1ccc2nc(CC)c(N(CC)CCOC)n2c1 | -4 | . | -2 | . | . | .
O=C(COc1cc2oc(=O)c3c(c2cc1Cl)CCC3)NCCN1CCOCC1 | -14 | . | -12 | -13 | . | .
CC(=O)Nc1ccc(NC(=O)[C@H](C)NC(=O)c2ccco2)cc1 | 1 | . | 0 | 3 | . | .
O=C(/C=C/c1cn(-c2ccccc2)nc1-c1cccs1)NCCN1CCOCC1 | -1 | . | 32* | -12 | 11 | 6
CC(=O)c1ccc(-c2ccc(-c3cc(=O)oc4c(C(C)C)ccc(C)c34)cc2)cc1 | 3 | . | -3 | 0 | . | .
CSCCC(C(=O)NC1CCCC1)n1c(-c2ccccn2)nc2ccccc21 (stereo not drawn) | 2 | . | 2 | . | . | .
O=S(=O)(/N=S1/CC=CCN1S(=O)(=O)c1ccccc1)c1ccccc1 (stereo not drawn) | 1 | -8 | 71* | -4 | 60* | 101*
O=C(Nc1ccnn1C1CCNCC1)c1ccc2c(c1)OCO2 | -8 | . | -6 | 5 | . | .
CC1(C)CC(=O)C(C(c2cc([N+](=O)[O-])ccc2Cl)C2C(=O)CC(C)(C)CC2=O)C(=O)C1 | -14 | . | 6 | . | . | .
SMILES | NOD2-RIPK2 inh | TLR4 MyD88 comp | ABHD5-PLIN5 inh | TLR9-MyD88 block | ABHD5-PLIN5 conf | HNF4 split-luc
O=c1c(-c2ccco2)nc2ccccc2n1C(c1ccccn1)c1nc2ccccc2[nH]1 (stereo not drawn) | -22 | . | 37* | . | 33* | 59*
COc1ccc(C2CC(=O)C(CS(=O)(=O)c3ccccc3)C(=O)C2)cc1 (stereo not drawn) | -15 | -2 | 42* | . | 53* | 102*
COc1ccccc1C(c1c(O)nc(SC)[nH]c1=O)c1c(O)nc(SC)[nH]c1=O | -8 | . | 24* | 6 | 49* | 42*
Cc1ccc(/C=C/C(=O)c2nc3ccccc3[nH]2)cc1 | 3 | 13 | 69* | 13 | 90* | 85*
CC1=CC(=O)C(Sc2ccc(C)cc2)=CC1=O | 5 | . | 62* | 17 | 60* | 97*
O=C(Oc1ccc2ccccc2c1)c1ccco1 | -3 | 7 | 2 | -4 | . | .
C[C@]12c3[nH]c4cc(-c5ccco5)ccc4c3CCN1C(=O)[C@@H](CC(=O)NCCc1ccccn1)C[C@@H]2C(=O)N1CCCCC1 | -7 | . | 42* | 4 | 8 | 24*
COc1ccc(N/N=C(\C#N)C(=N)SCc2ccccc2)cc1 | -11 | 0 | 39* | 1 | 38* | 37*
COc1cccc(C2=NC(C)(C)NC(c3ccccc3O)C2)c1 (stereo not drawn) | 7 | 7 | 57* | -1 | 73* | 72*
C=C1CCC(OC(C)=O)C2(C)CCC3C(C)C(=O)OC3C12O (stereo not drawn) | -9 | . | 0 | -11 | . | .
COc1ccc(C(=O)OCC(=O)N2CCCCC2)cc1[N+](=O)[O-] | -3 | 12 | 3 | 7 | . | .
COc1cccc2cc(-c3nc(-c4cccs4)cs3)c(=O)oc12 | 3 | 20 | 4 | 8 | . | .
CN(C)CCCN(C(=O)c1ccco1)c1nc2ccc(Br)cc2s1 | -3 | 16 | 25* | -3 | 17 | 7
CC(=O)c1ccc2c3c(cccc13)C(=O)N(c1c(C)nn(C)c1C)C2=O | 0 | 13 | 0 | 6 | . | .
C[C@H](c1ccccc1)N1C[C@H](COCc2ccccc2)Oc2cc(N3CC[C@@H](O)C3)ccc2S1(=O)=O | -9 | . | 11 | . | . | .
CCN(CC(=O)Nc1c(F)cccc1F)C(=O)c1cc2ccccc2oc1=O | -8 | . | 3 | -3 | . | .
O=C(CSc1n[nH]c(-c2ccc(Br)cc2)n1)N1CCOCC1 | -7 | . | 12 | 6 | . | .
Nc1ccccc1SC(CC(=O)c1ccccc1)c1cccc([N+](=O)[O-])c1 (stereo not drawn) | -2 | . | 76* | 0 | 39* | 100*
CCSC1=NC(C)(C)C=C(/C=C/c2ccc(Cl)cc2Cl)N1 | 1 | -3 | 26* | 0 | 32* | 33*
CC1(C)COC(/C=C/c2cccc([N+](=O)[O-])c2)=N1 | -5 | 6 | 29* | -1 | 46* | 49*
COc1ccc(C(C(=O)NCc2ccccc2)n2c(=O)c(-c3ccco3)nc3ccccc32)cc1 (stereo not drawn) | 2 | . | 72* | . | 78* | 42*
CC1(C)CC(=O)C(CS(=O)(=O)c2ccccc2)=C(O)C1 | -2 | . | 44* | -12 | 50* | 92*
Cc1ccc2nc(-c3ccco3)c(CC(C)(C)C)n2c1 | -7 | . | 3 | . | . | .
O=c1[nH]nc(-c2ccc[nH]2)[nH]1 | -2 | . | 7 | -4 | . | .
CCOC(=O)N1CCc2c(sc(NC(=O)CN3CCOCC3)c2C(=O)Nc2ccccc2)C1 | 2 | -2 | 23* | 2 | 5 | 3
CCC(C)Oc1nc2c(c(=O)n(C)c(=O)n2C)n1C (stereo not drawn) | -2 | . | -1 | 13 | . | .
